Measurements published in PubChem BioAssay (NCI).
The panel holds about 79,000 compounds, 15% with a hit somewhere; the sample as a whole holds those more often. Activity calls are given as the source filed them. No stated cut-off is given here; in the data, active means growth inhibition above about 70%; inactive means the rest.

What was measured:
[1] = NCI Yeast Anticancer Drug Screen. Data for the rad50 strain (AID 155);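 further: 0% = growth of vehicle-only cultures of the same strain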; conditions: S. cerevisiae rad50 strain growth inhibition, hits give high values
Method in brief: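 Compounds were tested on a yeast strain with an engineered DNA damage repair alteration; the reported value is growth inhibition normalised to vehicle treatment.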

[2] = NCI Yeast Anticancer Drug Screen. Data for the mec2-1 strain (AID 157); conditions: S. cerevisiae mec2-1 strain, hits give high values
Method in brief: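 Strain: mec2-1 (DNA repair/cell cycle alteration). Compound exposure, then growth measured; inhibition expressed relative to vehicle.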

[3] = NCI Yeast Anticancer Drug Screen. Data for the sgs1 mgt1 strain (AID 161);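 further: 0% = growth of cultures given vehicle only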; conditions: S. cerevisiae sgs1 mgt1 strain, hits give high values
Method in brief: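 Genetically altered yeast, compound exposure, growth inhibition relative to vehicle.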

[4] = NCI Yeast Anticancer Drug Screen. Data for the cln2 rad14 strain (AID 165);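 further: 0% = growth equal to vehicle treated cultures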; conditions: S. cerevisiae cln2 rad14 strain, hits give high values
Method in brief: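 Compounds are applied to the cln2 rad14 yeast strain, and growth is then compared with that of vehicle-treated cultures to give inhibition.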

[5] = NCI Yeast Anticancer Drug Screen. Data for the bub3 strain (AID 167); conditions: S. cerevisiae bub3 mutant strain, hits give high values
Method in brief: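 Growth of a checkpoint-deficient yeast mutant is measured after compound exposure. Values represent inhibition relative to vehicle.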

[6] = NCI Yeast Anticancer Drug Screen. Data for the mlh1 rad18 strain (AID 175); conditions: S. cerevisiae mlh1 rad18 strain growth inhibition, hits give high values
Method in brief: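 Read-out is yeast growth inhibition, calculated against vehicle-only controls. The compound was applied to a strain engineered with DNA damage repair alterations.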

[7] = at 5.0 µM (retest, dose inferred, filed as 0.5)
[8] = at 50.0 µM (retest, dose inferred, filed as 5.0)

Measured: growth inhibition

CCOC(=O)C(NC(=O)c1ccccc1)[CH](c1ccc(OC)cc1)[Sn]([c]1ccccc1)([c]1ccccc1)[c]1ccccc1 (configuration not stated)
inactive: [1]; [7] 65% | [2]; [7] 37% | [3]; [7] 38% | [4]; [7] 26% | [4]; [8] 48% | [4]; at 50.0 µM 54.5% | [5]; [7] 44% | [6]; [7] 64% | [6]; at 50.0 µM 69.1%
active: [1]; [8] 89% | [1]; at 50.0 µM 77.7% | [2]; [8] 91% | [2]; at 50.0 µM 75.2% | [3]; [8] 88% | [3]; at 50.0 µM 79.2% | [5]; [8] 94% | [5]; at 50.0 µM 79% | [6]; [8] 86%

O=Cc1cc2c(s1)C(=O)c1sccc1C2=O
active: [1]; [7] 93% | [1]; [8] 99% | [1]; at 50.0 µM 88.8% | [2]; [7] 96% | [2]; [8] 99% | [2]; at 50.0 µM 91.8% | [3]; [7] 84% | [3]; [8] 99% | [3]; at 50.0 µM 89% | [4]; [8] 97% | [4]; at 50.0 µM 91.7% | [5]; [7] 94% | [5]; [8] 99% | [5]; at 50.0 µM 90% | [6]; [7] 92% | [6]; [8] 99% | [6]; at 50.0 µM 90.3%
inactive: [4]; [7] 52%

O=c1c(-c2ccccc2)c1-c1ccccc1
active: [1]; [8] 92% | [1]; at 50.0 µM 98.7% | [2]; [8] 95% | [2]; at 50.0 µM 99.3% | [3]; [8] 90% | [3]; at 50.0 µM 98.9% | [4]; [8] 96% | [4]; at 50.0 µM 97.6% | [5]; [8] 91% | [5]; at 50.0 µM 99.2% | [6]; [8] 96% | [6]; at 50.0 µM 99%
inactive: [1]; [7] 7% | [2]; [7] 4% | [3]; [7] 8% | [4]; [7] -2% | [5]; [7] 5% | [6]; [7] 1%

O=C(CCl)N(Cc1ccccc1)Cc1ccccc1
inactive: [1]; [7] -2% | [2]; [7] -1% | [3]; [7] -8% | [4]; [7] 2% | [4]; at 50.0 µM 42.5% | [5]; [7] 6% | [6]; [7] -1%
active: [1]; [8] 92% | [1]; at 50.0 µM 84% | [2]; [8] 95% | [2]; at 50.0 µM 92.1% | [3]; [8] 94% | [3]; at 50.0 µM 89.5% | [4]; [8] 84% | [5]; [8] 92% | [5]; at 50.0 µM 85% | [6]; [8] 92% | [6]; at 50.0 µM 78.6%

O=S1(=O)C(C(O)(c2ccccc2)c2ccccc2)CCCN1c1ccccc1 (configuration not stated)
active: [1]; at 50.0 µM 76.5% | [3]; at 50.0 µM 70.5%
inactive: [1]; [7] 4% | [1]; [8] 32% | [2]; [7] -8% | [2]; [8] 0% | [2]; at 50.0 µM 31.4% | [3]; [7] -1% | [3]; [8] 16% | [4]; [7] 1% | [4]; [8] -19% | [4]; at 50.0 µM 12.2% | [5]; [7] 0% | [5]; [8] 3% | [5]; at 50.0 µM 21.4% | [6]; [7] -2% | [6]; [8] -87% | [6]; at 50.0 µM 25.4%

O=C1/C(=C/c2cccc(F)c2)CCCc2ccccc21
inactive: [1]; [7] 3% | [1]; [8] 50% | [2]; [7] 4% | [2]; [8] 36% | [2]; at 50.0 µM 37.2% | [3]; [7] 13% | [3]; [8] 67% | [4]; [7] -14% | [4]; [8] 14% | [4]; at 50.0 µM 12.3% | [5]; [7] 14% | [6]; [7] 2%
active: [1]; at 50.0 µM 70% | [3]; at 50.0 µM 82.5% | [5]; [8] 81% | [5]; at 50.0 µM 75.5% | [6]; [8] 75% | [6]; at 50.0 µM 72.7%

O=[N+]([O-])c1cc(NC(=S)SCc2ccccc2)ccc1Cl
inactive: [4]; [7] 29% | [5]; [7] 8%
active: [1]; [7] 92% | [1]; [8] 98% | [1]; at 50.0 µM 98.8% | [2]; [7] 74% | [2]; [8] 99% | [2]; at 50.0 µM 99.3% | [3]; [7] 92% | [3]; [8] 99% | [3]; at 50.0 µM 99.2% | [4]; [8] 97% | [4]; at 50.0 µM 99.1% | [5]; [8] 97% | [5]; at 50.0 µM 99.2% | [6]; [7] 91% | [6]; [8] 99% | [6]; at 50.0 µM 99.2%

CCCCCCCCCCCCCCCCNC(=O)/C(=C\c1ccccc1O)NC(=O)c1ccccc1
inactive: [1]; [7] 0% | [1]; [8] 6% | [1]; at 50.0 µM 66.2% | [2]; [7] -8% | [2]; [8] -2% | [2]; at 50.0 µM 35.1% | [3]; [7] 0% | [3]; [8] 14% | [4]; [7] 33% | [4]; [8] -20% | [4]; at 50.0 µM 27.3% | [5]; [7] 2% | [5]; [8] 8% | [6]; [7] 18% | [6]; [8] -6% | [6]; at 50.0 µM 67.6%
active: [3]; at 50.0 µM 71.7% | [5]; at 50.0 µM 73.7%

N=c1n(CC(=O)NC23CC4CC(CC(C4)C2)C3)c2ccccc2n1CC(=O)NC12CC3CC(CC(C3)C1)C2
active: [6]; at 50.0 µM 79.1%
inactive: [1]; [7] -4% | [1]; [8] 34% | [1]; at 50.0 µM 59.1% | [2]; [7] -15% | [2]; [8] 8% | [2]; at 50.0 µM 34.2% | [3]; [7] -2% | [3]; [8] 42% | [3]; at 50.0 µM 44.5% | [4]; [7] -14% | [4]; [8] 25% | [4]; at 50.0 µM 44% | [5]; [7] -19% | [5]; [8] 12% | [5]; at 50.0 µM 59.5% | [6]; [7] -5% | [6]; [8] 27%
